# According to PubChem BioAssay AID651813 (National Center for Advancing Translational Sciences (NCATS), 2012):
# About 1,100 (52%) of roughly 2,100 compounds were called active. Not shown: some 27% with an inconclusive outcome. So high a share suggests a set chosen from earlier hits. This is one part of the list. Values without a mark were called inactive. Calls come from the whole dose curve; as a rule, active = well fitted inhibition curve with a large enough effect; inconclusive = small, poorly fitted or top-dose-only effect; inactive = no such curve, though single readings can be large or run the other way.
# Target: DNA dC->dU-editing enzyme APOBEC-3G (Homo sapiens) (UniProt Q9HC16)
# Sequence (Q9HC16 whole entry, looked up): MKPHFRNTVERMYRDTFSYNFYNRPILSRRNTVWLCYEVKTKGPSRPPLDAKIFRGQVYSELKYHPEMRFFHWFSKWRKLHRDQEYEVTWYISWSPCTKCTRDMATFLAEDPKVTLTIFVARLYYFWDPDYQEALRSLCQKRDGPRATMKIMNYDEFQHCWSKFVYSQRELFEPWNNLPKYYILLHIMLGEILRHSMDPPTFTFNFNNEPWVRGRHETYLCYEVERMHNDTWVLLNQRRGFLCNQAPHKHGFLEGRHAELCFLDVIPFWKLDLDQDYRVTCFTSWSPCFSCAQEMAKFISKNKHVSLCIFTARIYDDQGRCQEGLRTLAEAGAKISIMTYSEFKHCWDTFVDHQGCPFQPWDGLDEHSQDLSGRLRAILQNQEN
# Test: qHTS for inhibitors of Vif-A3G interactions: Cherry picks counterscreen;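 note: hits raise yellow fluorescence by blocking Vif-driven A3G-eYFP degradation; nearly all actives have a fitted effect of over 70% in size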;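 for max response: max response given as percent of control signal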
# Conditions: HeLa A3G-eYFP + Vif (tagged APOBEC3G with the HIV-1 protein that degrades it), eYFP fluorescence, 24 h
# Procedure, shortened: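 Readout is eYFP fluorescence (488 nm excitation, 500-530 nm emission) measured on Acumen Explorer after 24 h compound exposure, several concentrations, at 37 deg C. Cells: HeLa stably co-expressing Vif and C-terminally eYFP-tagged A3G; MG132 positive control.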
# Potency is the fitted concentration of half-maximal effect.
SMILES,Potency,max response [%]
COC(=O)CCS(=O)(=O)c1nc(-c2ccccc2)cc(C(F)(F)F)n1,12.5 µM (active),
COc1cc(C2C(C#N)=C(N)Oc3cc(O)ccc32)cc2c1OCO2 (stereo not given),11.2 µM (active),
CCC(=O)Nc1nc2ccc(NC(=O)c3cc(OC)c(OC)c(OC)c3)cc2s1,,-0.685
COc1ccc(CN(C(C)=O)c2cccc(C)c2C)cc1,17.7 µM (active),
Cc1cc(/C=C2\SC(=S)N(C)C2=O)c(C)n1-c1ccc(O)cc1,20.6 µM (active),
COc1cc(-c2cnc3c(NC(C)=O)cc(-c4ccccc4CN(C)C)cn23)cc(OC)c1OC,14 µM (active),
COc1cccc(C(=O)c2sc3nc(-c4ccccc4)cc(C(F)(F)F)c3c2N)c1,0.92 µM (active),
Cc1ccc(NC(=S)NC(=O)c2ccc(F)cc2)cc1S(=O)(=O)Nc1cccc(Cl)c1,,-21.2
COc1cc(/C=C(\C#N)c2nc3ccccc3[nH]2)ccc1O,2.31 µM (active),
O=C1c2ccccc2C(=O)c2c(/C=C/N3CCCCC3)ccnc21,23.1 µM (active),
O=C1CSC(=S)N1Cc1cccnc1,4.11 µM (active),
O=c1c(Cl)c2oc3ccccc3nc-2c2ccccc12,10.3 µM (active),
CC(C)(C)c1ccc(OCC(=O)Nc2ccc3c4c(cccc24)C(=O)NC3=O)cc1,,43.9
CC(=O)N1CCc2nc3sc(C(=O)c4ccc(F)cc4)c(N)c3c(C(F)(F)F)c2C1,18.4 µM (active),
O=c1c2ccccc2nc(/C=C/c2ccc([N+](=O)[O-])o2)n1CCCO,10.3 µM (active),
COc1ccc(NC2=CC(=O)CC(c3ccccc3)C2)c(OC)c1 (stereo not given),11.2 µM (active),
Cc1cccc(N2CCN(C(=O)c3cccc(N4CCCC4=O)c3)C(C)C2)c1 (stereo not given),14 µM (active),
N#C/C(=C/c1ccc(N2CCOCC2)o1)c1ccc(Cl)cc1,2.31 µM (active),
Cc1oc(C)c2c(=O)ccc3c(c12)OC(N)=C(C#N)C3c1ccc(F)cc1 (stereo not given),,44.8
O=C(Cn1ncc(Cl)c(Cl)c1=O)N1CCN(S(=O)(=O)c2ccc3ccccc3c2)CC1,11.2 µM (active),
O=[N+]([O-])c1ccc(C2=NN(c3ccccc3)C(c3ccco3)C2)cc1 (stereo not given),0.498 µM (active),
CCOc1ccc(S(=O)(=O)N(CC(=O)N/N=C/c2ccc(-c3ccc([N+](=O)[O-])cc3)o2)c2ccccc2)cc1,11.2 µM (active),
COc1cc(C(=O)NCCOc2cc(C)cc(C)c2)cc(OC)c1OC,3.14 µM (active),
CCN(CC)c1ccc(/C=C/c2cccc[n+]2C)c(OC)c1,7.04 µM (active),
S=C(NN=Cc1ccccn1)Nc1ccccn1,,20.1
